PLK1 PBD block: blocks phosphopeptide binding to human PLK1 polo-box domain. P53350. Plk1 PBD binding of FITC phosphopeptide, fluorescence polarization. Potency, µM, without a hit: max response, negative = inhibition, actives largely listed as inhibitors. 360,000 tested, 2.8% active; further: potency means the concentration at half of the fitted maximal effect; series mostly up to about 57 µM; nearly all actives have a fitted effect of over 65% in size
Target sequence (P53350 whole entry, looked up, the tested form may be a part): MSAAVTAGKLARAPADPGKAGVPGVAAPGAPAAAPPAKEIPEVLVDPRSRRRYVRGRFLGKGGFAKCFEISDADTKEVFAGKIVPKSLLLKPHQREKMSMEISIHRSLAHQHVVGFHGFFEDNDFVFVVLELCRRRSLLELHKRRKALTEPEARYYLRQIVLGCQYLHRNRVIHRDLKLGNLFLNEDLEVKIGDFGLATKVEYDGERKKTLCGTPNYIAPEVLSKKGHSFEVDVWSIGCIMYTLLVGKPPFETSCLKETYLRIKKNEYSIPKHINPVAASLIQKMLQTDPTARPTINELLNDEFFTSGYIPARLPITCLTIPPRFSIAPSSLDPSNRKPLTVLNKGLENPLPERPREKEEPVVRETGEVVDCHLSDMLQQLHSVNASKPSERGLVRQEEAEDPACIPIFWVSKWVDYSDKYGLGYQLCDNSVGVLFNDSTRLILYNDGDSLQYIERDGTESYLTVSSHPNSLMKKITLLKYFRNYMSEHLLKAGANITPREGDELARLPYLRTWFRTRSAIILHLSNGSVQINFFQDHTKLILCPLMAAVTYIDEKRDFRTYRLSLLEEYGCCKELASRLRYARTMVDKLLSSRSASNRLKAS
MmCpn inh: inhibitors of Methanococcus maripaludis chaperonin TRiC (MmCpn) | 330,000 tested, 0.031% active | purified Mm-Cpn ATPase, ADP Transcreener TR-FRET | Potency, µM (highest dose often 76.9 µM), inactives show at the highest dose activity, negative = inhibition, hits mostly inhibitors; further: potency means the concentration at half of the fitted maximal effect; nearly all actives have a fitted effect of over 80% in size
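ATPase read-out: TR-FRET ADP immunoassay (anti-ADP Eu cryptate vs ADP-d2), ex 320 nm, em 590/665 nm; signal drops as ADP forms. Enzyme 25 nM, ATP 10 uM, 30 min at 37°C after 10 min compound preincubation.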
Sfp inh: blocks B. subtilis Sfp PPTase activity. Q9F4F7. Biochemical Sfp PPTase activity, qHTS. Potency, µM, without a hit: largest response in the series, negative = inhibition, hits mostly inhibitors. 310,000 tested, 3.5% active. AID 1490;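 further: the enzyme is Sfp with the accession as filed and its product quenches rhodamine fluorescence; potency means the concentration at half of the fitted maximal effect; 0% = enzyme reaction without inhibitor and -100% = no enzyme wells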
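Reaction rates are the 30-min fluorescence difference (ex 525, em 598 nm) in wells containing 15 nM Sfp, 5 uM rhodamine-CoA and 12.5 uM BHQ-2-YbbR at pH 7.6 with 10 mM MgCl2.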
G9a block: blocks human histone lysine methyltransferase G9a. Q96KQ7. G9a H3K9 monomethylation, AlphaScreen, 2 h. Potency, µM (doses to about 102 µM), for inactives: at the top dose activity, negative = inhibition, hits mostly inhibitors. 350,000 tested, 8.8% active. AID 504332; further: potency means the concentration at half of the fitted maximal effect; nearly all actives have a fitted effect of over 75% in size
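Readings reflect AlphaScreen signal from monomethyl-H3K9 antibody detection. HMT at 20 nM; substrate b-H3K9 500 nM; cofactor SAM 20 uM; 2 h RT reaction; compounds tested as titrations in qHTS with 15 min preincubation.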
CCT modulator: changes cytosolic chaperonin activity | AID 651819 | activity change, % (no concentration beside the values), hits read low | purified chaperonin ATPase assay, HTRF ADP detection, 30 min | 360,000 tested, 0.3% active; in the data active means activity change below about -30%
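ATPase activity: ADP formed was measured by HTRF Transcreener (665/615 nm ratio) after 30 min at 37 deg C with 10 uM ATP. Compounds screened at one 76 uM concentration against 40 or 20 nM TRiC in Tris pH 7.4/KCl/MgCl2/DTT buffer.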
VDR inh: vitamin D3 receptor (human) inhibition; 400,000 tested, 0.93% active; VDR-SRC2-3 peptide fluorescence polarization, 2 h; AID 504847; Potency, µM, without a hit: max response, negative = inhibition, hits mostly inhibitors; P11473; further: potency means the concentration at half of the fitted maximal effect
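Compounds are added to VDR with labelled SRC2-3 coactivator peptide and held 2 h at room temperature. Inhibition of the VDR–peptide interaction is then read as a change in fluorescence polarization.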
* = called active by the depositor; ? = inconclusive; · = no result shown; ! = not active in a repeat; [ ] = another dose, or the depositor's remark. Most compounds without a hit are left out; they make up all but 10% or so of the library. Unless noted, the call rests on the fitted dose curve; in most records, active means well fitted curve in the direction sought with a large enough effect; inconclusive means small, poorly fitted or top-dose-only effect, or another doubt; inactive means no such curve, though single readings can be large; an effect the other way counts as inactive or inconclusive. Unless noted, on the % scale 0 is the no-effect control and ±100 the full control effect.

SMILES | PLK1 PBD block | MmCpn inh | Sfp inh | G9a block | CCT modulator | VDR inh
Cc1ccccc1NC(=O)CSc1nccn1C | · | · | · | 8%[59 µM] | · | 5%
Cc1cc(Nc2ccccc2Cl)c2ccccc2n1 | -16% | · | · | · | -3 | 3%
CN(C)c1ncc2nc(CCc3ccccc3)c(=O)n(CCC#N)c2n1 | · | · | -8% | -2%[0.501 µM] | · | -17%
CC1Cc2ccccc2N1Cc1ccc([N+](=O)[O-])cc1 (stereo not drawn) | -5% | 1% | -16% | 40µM* | 0 | -6%
O=C1OC(c2ccccc2)C(O)=C1c1ccccc1 (stereo not drawn) | 2% | · | · | · | -7 | -11%
N#Cc1nc(COc2cccc(Cl)c2)oc1N1CCCC1 | -5% | 1% | -15% | 45µM* | -2 | -23%
CN(CC(=O)Nc1cccc(F)c1)CC(=O)Nc1ccccc1Oc1ccccc1 | -11% | -3% | ? | 8.9µM* | 2 | -10%
CC(C)NC(=O)C(=O)NCCc1ccc(Cl)cc1 | -11% | 1% | 2% | 1.1µM* | 0 | 11%
Cc1cc2ccccc2n1CCNC(=O)c1cccs1 | -9% | 28µM* | -15% | 35µM* | -1 | ?
CCOC1=C2CN(S(=O)(=O)c3ccc(C)cc3)C(c3ccc(CC)cc3)CC2N(S(=O)(=O)c2ccc(C)cc2)C(c2ccc(CC)cc2)C1 (stereo not drawn) | -4% | · | · | · | · | ·
OCCCc1n[nH]c(=S)n1-c1ccccc1 | -4% | 1% | -1% | ? | -3 | 4%
Cc1nc2ccc(NC3=NCCCCC3)cc2s1 | 30µM* | 2% | ? | 5.6µM* | 1 | ?
CCCCCC(=O)Nc1ccc(N2CCOCC2)c(S(=O)(=O)Nc2ccc(OC)cc2)c1 | -4% | -2% | · | 11µM* | 0 | -4%
CN1CCN(c2ccc(NC(=O)COc3ccccc3Cl)cc2)CC1 | -5% | 0% | 4% | ? | 1 | 12%
O=C(c1ccc(Cl)c(S(=O)(=O)NCc2ccco2)c1)N1CCN(c2ccccc2F)CC1 | 27µM* | -1% | 6% | -12% | 0 | -10%
COc1ccc(N2CCN(C(=O)c3oc4ccccc4c3C)CC2)cc1 | -16% | 2% | -6% | 35µM* | 2 | 2%
N#CCCN(Cc1cccnc1)C(=S)NC(=O)c1ccc(S(=O)(=O)N2CCCC2)cc1 | ? | -6% | 2% | 28µM* | 2 | -8%
COc1cccc(CNC(=O)c2cc(COc3c(F)cccc3F)on2)c1 | -6% | 0% | 9% | 91% | -5 | -11%
Cn1nccc1C(=O)Nc1ccc(Cl)cc1 | 0% | 1% | 21% | 44%[12.7 µM] | 1 | 15%
COc1cccc(OC)c1OCCCN1CCC(Cc2ccccc2)CC1 | -11% | 0% | -14% | 25µM* | -1 | 5%
O=C(CN1C(=O)CCSc2ccccc21)Nc1ccc2c(c1)OCO2 | -5% | 1% | -1% | -15%[12.7 µM] | -1 | 9%
COC(=O)c1nc(NC(=O)c2cc(OC)c(OC)c(OC)c2)n[nH]1 | ? | 3% | -20% | 11µM* | 2 | ?
NC(=O)Cc1nc(-c2ccc(F)cc2)cs1 | -30% | 2% | 6% | 22µM* | 2 | -9%
COc1ccc(-c2nnc(SCC(=O)c3ccc([N+](=O)[O-])cc3)o2)cc1OC | · | · | · | 2%[59 µM] | · | -7%
O=C(COc1cccc(Cl)c1)N1CCC(c2nc3ccccc3o2)CC1 | · | · | · | 5%[59 µM] | · | 5%
SMILES | PLK1 PBD block | MmCpn inh | Sfp inh | G9a block | CCT modulator | VDR inh
Brc1ccc(-c2cn3nc4c(nc3n2)CCCC4)cc1 | -25% | -3% | ? | ? | 0 | -12%
O=C(COc1ccccc1Cl)Nc1nnc(S(=O)(=O)N2CCCCCC2)s1 | -25% | 2% | 2% | 56µM*! | 0 | 11%
O=C(CSc1nc2c([nH]c3ccccc32)c(=O)n1-c1cccc(Cl)c1)N1CCc2ccccc21 | · | · | · | 7%[59 µM] | · | 14%
O=C(COC(=O)c1ccc(F)cc1Cl)NC1CC1 | -6% | · | · | · | -50* | ·
CN(C)CCN(C(=O)c1ccc(C(=O)c2ccccc2)cc1)c1nc2cc3c(cc2s1)OCO3 | -12% | 0% | 56µM* | · | 0 | -26%
CCN1CCN(Cc2nc3c(c(=O)n(C)c(=O)n3C)n2Cc2cccc3ccccc23)CC1 | -1% | 1% | 2% | 4%[59 µM] | 3 | 7%
CSCC(=O)N1CCC(n2nccc2NC(=O)c2ccc3c(c2)OCO3)CC1 | 7% | 2% | 19% | 45µM* | -2 | -3%
N#Cc1ccc(-c2csc(NC3=NCCCCC3)n2)cc1 | -17% | -1% | -11% | -7%[59 µM] | 1 | 6%
NNc1nc(-c2ccccc2Cl)nc2sc3c(c12)CCCC3 | -20% | 1% | 50µM* | -1%[59 µM] | 0 | 8%
COCCNC(=O)CCCn1c(SCC(=O)Nc2ccc(F)cc2)nc2c(sc3ccccc32)c1=O | · | · | · | 2%[59 µM] | · | 3%
Cc1ccc2[nH]c3c(c2c1)CN(C(=O)CN1CCN(c2ccccc2F)CC1)CC3 | · | -1% | 0% | 32µM* | · | ·
O=S1(=O)c2ccccc2N(Cc2ccccc2)c2ccccc21 | · | · | · | -5%[59 µM] | · | 9%
O=C1CCCC2=C1C(c1cn(-c3ccccc3)nc1-c1cccs1)c1c([nH]c(=O)[nH]c1=O)N2 (stereo not drawn) | 24µM* | -17% | -3% | ? | -3 | 2%
CC(=O)c1cccc(NC(=O)N2CCC(CN3CCCCC3)CC2)c1 | · | · | · | -3%[59 µM] | · | 6%
COc1ccccc1OCc1nnc(SCC(=O)N2CCCC2)o1 | -7% | -2% | 20% | 15% | -1 | 20%
NC(=O)CC[C@@H]1NC(=O)C(Cc2ccc(O)cc2)NC(=O)c2cc([N+](=O)[O-])cc(F)c2NCCC[C@@H](C(N)=O)NC1=O (stereo partly drawn) | · | -2% | -28% | 50µM* | · | ·
CCOc1ccc(N2CC(C(=O)Nc3nnc(CC)s3)CC2=O)cc1 (stereo not drawn) | -28% | 2% | 56µM* | ? | -1 | -3%
COc1ccc(-n2c(/C=C/c3ccccc3F)nc3cc(OC)c(OC)cc3c2=O)cc1Cl | · | · | · | -3%[59 µM] | · | 5%
CC(=O)Nc1nc2n(n1)C(c1ccc(F)cc1)C=C(c1ccccc1)N2 (stereo not drawn) | -24% | -8% | 35µM* | 8.9µM* | 0 | -4%
COc1cc(NC(=O)CN2Cc3ccccc3C2=O)cc(OC)c1OC | · | · | · | 2%[59 µM] | · | 8%
Cc1[nH]n(-c2ccccc2)c(=O)c1C(C[N+](=O)[O-])c1ccc(F)cc1 (stereo not drawn) | ? | -1% | 2% | 45µM* | -2 | ?
